High-throughput results: PubChem BioAssay, The Scripps Research Institute Molecular Screening Center
Hits are enriched below; roughly 1.3% of the tested compounds scored in any of these assays.
PREPL inh = PREPL enzyme inhibitors, primary screen, biochemical, fluorescence polarization | inhibition, % at 5.96 µM | recombinant PREPL, fluorescence polarization activity-based probe | 320,000 compounds, 0.68% hits; in the data active means inhibition above about 43%;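 further: 0% = enzyme with DMSO and 100% = wells lacking enzyme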
ZTA counter = ZTA (EBV) inhibition in EBNA-1 counter-screen; P03206; ZTA-DNA binding, fluorescence polarization; inhibition, % at 11 µM; 320,000 compounds, 0.15% hits; AID 2234; in the data active means inhibition above about 33%
Target sequence (P03206 whole entry, looked up): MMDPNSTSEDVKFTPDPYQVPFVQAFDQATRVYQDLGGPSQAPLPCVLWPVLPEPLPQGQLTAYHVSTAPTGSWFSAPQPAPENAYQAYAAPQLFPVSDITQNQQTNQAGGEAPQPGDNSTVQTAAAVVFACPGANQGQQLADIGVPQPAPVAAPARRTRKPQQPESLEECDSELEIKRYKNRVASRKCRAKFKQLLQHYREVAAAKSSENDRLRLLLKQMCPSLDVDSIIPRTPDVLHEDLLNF
LYPLA2 inh = LYPLA2 inhibitors, primary screen, counter-screen for PME1 inhibitor project, biochemical, fluorescence polarization, FP-Rh probe ABPP | 320,000 compounds, 0.38% hits | Acyl-protein thioesterase 2 (Homo sapiens), O95372 | recombinant LYPLA2 | inhibition, % at 5.9 µM | AID 2177, 2009;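 active means inhibition above the screen-wide mean plus 3 SD, limit set per campaign, cut at about 26% in these data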;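 further: 0% = LYPLA2 with DMSO and 100% = wells lacking LYPLA2 enzyme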
EBNA-1 inhibitor = EBNA-1 DNA-binding inhibitors, primary screen, biochemical, fluorescence polarization. inhibition, % at 14.8 µM. 300,000 compounds, 0.34% hits. AID 1950, 2009; in the data active means inhibition above about 28%
LYPLA1 inh = LYPLA1 inhibitors, primary screen, counter-screen for PME1 inhibitor project, biochemical, fluorescence polarization, FP-Rh probe ABPP; Acyl-protein thioesterase 1 (Homo sapiens), O75608; recombinant LYPLA1; inhibition, % at 5.9 µM; 320,000 compounds, 0.16% hits;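 active means inhibition above the mean of all tested compounds plus 3 SD, set per campaign, cut at about 14% in these data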;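 further: inhibitors block serine hydrolase probe labeling of LYPLA1 so polarization falls; 0% = enzyme with DMSO and 100% = wells lacking LYPLA1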
Target sequence (O75608 whole entry, looked up): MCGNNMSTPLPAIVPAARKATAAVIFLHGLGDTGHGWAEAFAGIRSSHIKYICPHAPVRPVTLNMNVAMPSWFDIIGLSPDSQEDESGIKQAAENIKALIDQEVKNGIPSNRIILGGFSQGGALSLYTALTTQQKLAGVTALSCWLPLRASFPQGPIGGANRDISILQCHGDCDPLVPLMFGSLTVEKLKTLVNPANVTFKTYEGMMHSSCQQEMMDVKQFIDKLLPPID
EBNA-1 confirm = EBNA-1 DNA-binding inhibitors, retest, confirmation, biochemical, fluorescence polarization, triplicate; 830 compounds, 35% hits; shares compounds with EBNA-1 inhibitor; AID 2292, 2010; Recombinant EBNA-1 DBD, Cy5-DNA fluorescence polarization; inhibition, % at 14.8 µM;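 active means mean inhibition across replicates above a set limit taken from the earlier primary screen, cut at about 28% in these data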;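 further: plate controls were EBNA-1 protein with DMSO for no effect and wells lacking EBNA-1 for full effect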
ZTA counter trip = EBV Zta DNA binding inhibitors, counter-screen for EBNA-1 inhibitor project, biochemical, fluorescence polarization, triplicate | shares compounds with EBNA-1 inhibitor | Zta-ZRE DNA binding, Cy5 fluorescence polarization | inhibition, % at 11.1 µM | 830 tested, under 10 active;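 active means mean inhibition over triplicates above a set limit taken from the primary EBNA-1 screen, cut at about 37% in these data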;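 further: purified full length Zta protein with Cy5 labeled ZRE DNA probe; 0% = Zta with DMSO and 100% = wells lacking Zta protein; inhibitors lower polarization by freeing the labeled DNA probe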
Active calls of the source: *; x = not tested or not shown; + = active, no number.

SMILES	PREPL inh	ZTA counter	LYPLA2 inh	EBNA-1 inhibitor	LYPLA1 inh	EBNA-1 confirm	ZTA counter trip
CN(C)c1ccc(N=Cc2ccco2)cc1	31	+	2	+	-3	x	x
NC(=S)N/N=C/c1cccc(/C=N/NC(N)=S)c1	1	4	4	9	-2	x	x
CCOC(=O)c1c(C)[nH]c(C(=O)COC(=O)CCS(=O)(=O)c2ccc(C)cc2)c1C	-2	1	-6	39*	-2	29*	6
CCOC(=O)N=S(=O)(Oc1ccc([N+](=O)[O-])cc1)c1ccccc1 (stereo not drawn)	5	3	3	137*	-2	-5	-1
O=C(CCc1nnc(-c2ccccc2)o1)c1ccc(Cl)cc1	9	-3	-2	6	-1	x	x
C(=N\Nc1nc2ccccc2s1)/c1cccs1	42	13	4	6	1	x	x
Cc1ccc(-c2nc3ccccc3[nH]2)cc1NC(=O)c1sc2cc(Cl)ccc2c1Cl	8	8	-48	92*	-29	83*	20
CCN1C(=O)c2cccc3c(S(=O)(=O)Nc4ccc(OC)cc4OC)ccc1c23	5	1	3	32*	1	2	9
CC(CNC(=O)c1ccc(OC2CCN(Cc3ccccn3)CC2)cc1)Oc1cccnc1 (stereo not drawn)	0	-2	3	4	-4	x	x
Cc1ccc(-c2nnn(CC(=O)NCCc3ccc4c(c3)OCO4)n2)cc1	-3	6	-9	44*	-3	10	9
COc1ccc(/C=C2/CCc3ccccc3C2=O)cc1OC	25	14	9	0	-2	x	x
Cc1c(NC(=O)COC(=O)c2cc(-c3ccc(-c4ccccc4)cc3)nc3ccccc23)c(=O)n(-c2ccccc2)n1C	18	18	-24	31*	-9	16	-1
CCOC(=O)c1c(C)[nH]c(C(=O)OCC(=O)N(C)CC(=O)Nc2ccccc2Cl)c1C	14	-28	6	1	2	x	x
Cc1ccc(S(=O)(=O)N2CCCC(C(=O)Nc3ccc(NC(=O)c4ccccn4)cc3)C2)cc1 (stereo not drawn)	1	15	5	78*	3	31*	-10
Cc1cccc(N(C)S(=O)(=O)c2c(C)[nH]c(C)c2C(=O)N2CCCC2)c1	10	-1	-1	-1	-1	x	x
CCOC(=O)[C@H]1[C@H]2COc3ccc(Cl)cc3[C@@H]2N2C(=O)c3ccc(Cl)cc3NC(=O)[C@@]12C	-5	-2	-6	77*	-3	82*	13
COc1cc(CNc2ccc(N3CCCC3)cc2)cc(Cl)c1OC	33	127*	2	111*	0	x	x
COC(=O)/C=C1/SC(=Nc2ccc(Cl)c(Cl)c2)NC1=O	3	-2	-5	41*	-2	-8	-10
Cc1cccc(OCc2nnc(SCC(=O)N(c3ccccc3)C3CCS(=O)(=O)C3)o2)c1 (stereo not drawn)	32	12	6	x	1	x	x
Cc1ccc(Nc2nc(Oc3ccc(OCc4ccccc4)nn3)nc(N3CCOCC3)n2)cc1	1	-6	-4	32*	-2	3	-5
CCCCOc1c(Br)cc(CNCCCN2CCOCC2)cc1OC	0	10	-3	4	-1	x	x
COc1cc(C(=O)NNC(=S)NC(=O)/C=C/c2ccccc2)cc(OC)c1OC	10	-4	0	77*	0	35*	4
C#CCOCCOCCOCCNc1nc(N2CCN(C(=O)CCCCCCCCCCNC(=O)Cn3cc(CCCCCN)nn3)CC2)nc(N2CCN(C(=O)CCCCCCCCCCNC(=O)[C@@H]([C@H](C)O)n3cc(C)nn3)CC2)n1	40	30	9	11	0	x	x
O=C1CN(c2ccccc2)C(=S)N1C(=O)c1ccc(Br)cc1	-1	2	-8	7	-6	x	x
CC(=O)c1ccc(NC(=O)COC(=O)c2c3c(nc4ccccc24)/C(=C\c2cccs2)CCC3)cc1	1	18	-72	44*	-53	x	x
SMILES	PREPL inh	ZTA counter	LYPLA2 inh	EBNA-1 inhibitor	LYPLA1 inh	EBNA-1 confirm	ZTA counter trip
CC(=O)c1cccc(NC(=O)CCn2c(=S)oc3ccccc32)c1	21	8	3	14	-1	x	x
CCOc1cc(/C=C2/C(=O)ON=C2C)ccc1OCc1ccccc1	2	3	1	2	-1	x	x
O=C(CCn1c(=S)oc2ccccc21)Nc1ccc(F)cc1	3	7	-10	48*	-5	19	2
COc1ccc(CNC(=O)Nc2ccc(C)cc2C)cc1	-3	0	-3	63*	1	28*	-1
CCn1c(C)c(C)c2cc(C(=O)NCCCN3CCCCC3C)ccc21 (stereo not drawn)	6	-1	-1	-5	-2	x	x
CCOc1ccc(CNc2ccc(N3CCN(Cc4ccccc4)CC3)cc2)cc1	17	-8	-5	-7	2	x	x
O=C(O)CN1C(=O)/C(=C\c2cc(Br)ccc2OCc2ccccc2Cl)SC1=S	13	7	14	6	8	x	x
Cc1cc(C)n2nc(SCC(=O)N/N=C/c3ccccc3F)nc2n1	50*	-15	0	-3	0	x	x
CC(=O)Nc1ccc(NC(=O)c2ccccc2Nc2ccccc2)cc1	-19	0	1	12	-3	x	x
CCOC(=O)C1=C(CS(=O)(=O)c2ccccc2)NC(=O)NC1c1ccc(OC)c(OC)c1 (stereo not drawn)	7	-4	-1	-4	0	x	x
Cc1ccc2nc(NC(=O)CSCC(=O)OCC(=O)c3ccc(Br)cc3)sc2c1	-33	8	-2	30*	-3	x	x
O=[N+]([O-])c1ccc(C2CCCC/C2=N/OCc2ccc(F)cc2)c([N+](=O)[O-])c1 (stereo not drawn)	2	2	-1	6	-1	x	x
CC(C)C[C@@H]1NC(=O)N(CCCn2ccnc2)C1=O	2	-4	-3	-1	3	x	x
O=C1/C(=C\c2ccc(O)cc2)SC(=S)N1c1cccnc1	8	7	-1	31*	-7	21	11
N#C/C(=C(/O)CCl)c1nc2ccccc2[nH]1	50*	17	-7	13	-2	x	x
O=C(O)C1Nc2c(O)cccc2C2C=CCC12 (stereo not drawn)	42	30	-6	42*	-17	x	x
COc1ccc(NC(=S)N2CCCC2c2ccc(OC)c(OC)c2)cc1 (stereo not drawn)	11	4	1	7	-3	x	x
CCCCN(CC)CCNC(=O)CN1C(=O)COc2ccc(S(=O)(=O)N3CCCC3)cc21	3	2	-7	77*	-12	-2	-2
